Bioassay records: PubChem, National Center for Advancing Translational Sciences (NCATS)
Tau fluor counter: counter-screen for tau fibril formation inhibitors; tau K18 P301L Alexa594 fluorescence, heparin fibrillization; Potency, µM (titrated, usually from 57.7 µM), without a hit: at the highest dose activity change, negative = decrease; 280,000 tested, 0.93% active; note: potency is the fitted concentration of half-maximal effect; nearly all actives have a fitted effect of over 55% in size
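Human tau K18 P301L (15 uM unlabeled, 0.24 uM Alexa 594-labeled) in 100 mM sodium acetate pH 7 with 20 uM heparin, 6 hr at 37 C. ThT 30 uM added, 1 hr ambient; Alexa 594 FP and total fluorescence read at 555/632 nm.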
Sfp inh: Sfp phosphopantetheinyl transferase inhibition | Q9F4F7 | Biochemical Sfp PPTase activity, qHTS | Potency, µM, without a hit: largest response in the series, negative = inhibition, hits mostly inhibitors | 310,000 tested, 3.5% active | AID 1490;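 note: the enzyme is Sfp with the accession as filed and its product quenches rhodamine fluorescence; potency is the fitted concentration of half-maximal effect; 0% = enzyme reaction without inhibitor and -100% = no enzyme wells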
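Buffer: 50 mM Hepes-Na pH 7.6, 10 mM MgCl2, 0.01% Nonidet P-40, 0.01% BSA. Enzyme 15 nM, pre-exposed to compound 15 min; substrates then added and fluorescence change tracked over 30 min.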
Tau fibril FP: tau fibrillization inhibition (FP) | P10636 | K18 P301L tau heparin fibrillization, Alexa594 FP, 6 h | Potency, µM (top dose mostly 57.7 µM), inactives show at the highest dose activity, negative = inhibition, hits mostly inhibitors | 280,000 tested, 0.39% active | AID 1468; note: potency is the fitted concentration of half-maximal effect; nearly all actives have a fitted effect of over 55% in size
Target sequence (P10636 561-689 P618L limits assumed): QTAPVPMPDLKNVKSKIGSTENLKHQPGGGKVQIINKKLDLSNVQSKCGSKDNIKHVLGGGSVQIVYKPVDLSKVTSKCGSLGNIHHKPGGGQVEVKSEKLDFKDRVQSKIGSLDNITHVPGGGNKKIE
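FP of Alexa 594-tau after heparin (20 uM) induction. Substrate: human K18 P301L, 15 uM unlabeled, 0.24 uM labeled. Buffer 100 mM sodium acetate pH 7. 6 hr, 37 C.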
Tau ThT inhib: blocks human tau fibril formation measured by thioflavin T. P10636. recombinant tau K18 P301L, heparin-induced fibrillization, ThT fluorescence. Potency, µM (titrated, usually from 57.4 µM), for the others: at the highest dose activity, negative = inhibition, hits mostly inhibitors. 270,000 tested, 2.1% active. AID 1460; note: potency is the fitted concentration of half-maximal effect; nearly all actives have a fitted effect of over 55% in size
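Fibril formation assay: tau K18 P301L at 15 uM with trace Alexa 594 label, heparin inducer 20 uM, pH 7 sodium acetate buffer, 37 C for 6 hr; endpoint ThT signal.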
JMJD2E inh: inhibitors of human JMJD2E histone demethylase | Potency, µM (doses to about 57.1 µM), for inactives: top-dose activity change, negative = inhibition, actives largely listed as inhibitors | JMJD2E catalytic domain, FDH-coupled NADH fluorescence (FDH is formaldehyde dehydrogenase) | 230,000 tested, 1.6% active | B2RXH2 | AID 2147; active = well fitted inhibition curve with a large enough effect, not every such curve was filed as active; inconclusive = small, poorly fitted or top-dose-only effect, or another doubt; inactive = no such curve, though single readings can be large or run the other way;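 note: potency is the fitted concentration of half-maximal effect; 0% = wells with enzyme and -100% = buffer wells without enzyme; nearly all actives have a fitted effect of over 50% in size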
Target sequence (B2RXH2 1-337 limits assumed): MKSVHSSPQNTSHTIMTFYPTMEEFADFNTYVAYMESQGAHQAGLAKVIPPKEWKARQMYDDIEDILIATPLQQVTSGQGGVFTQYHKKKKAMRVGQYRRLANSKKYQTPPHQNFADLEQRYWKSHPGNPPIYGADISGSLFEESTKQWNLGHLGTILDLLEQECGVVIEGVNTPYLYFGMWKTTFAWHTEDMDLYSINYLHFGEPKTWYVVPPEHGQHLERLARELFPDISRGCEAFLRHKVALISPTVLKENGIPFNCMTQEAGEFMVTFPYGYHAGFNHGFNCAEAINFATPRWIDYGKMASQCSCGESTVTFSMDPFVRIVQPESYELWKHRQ
Coupling enz: counter-screen for Giardia aldolase inhibitors: coupling enzyme system | 290,000 tested, 0.67% active | coupling enzyme system counterscreen, AmpLite Red fluorescence | activity change, negative = inhibition, % at 58.2 µM, hits read low | AID 2472; in the data active = activity change below about -30%
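Compounds tested against the coupling enzymes alone at 57.5 uM final; readout was AmpLite Red fluorescence (525/598 nm) after 20 min at RT.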
Starred values were filed as active, the others as inactive; ? = inconclusive; · = not tested or not shown; [ ] = remark or other dose. Only some compounds are listed: those with a hit (about 5.3% of all), similar ones and a draw of the others. Unless noted, calls come from the whole dose curve; as a rule, active = well fitted curve in the direction sought with a large enough effect; inconclusive = small, poorly fitted or top-dose-only effect, or another doubt; inactive = no such curve, though single readings can be large; an effect the other way counts as inactive or inconclusive. Unless noted, % is set by controls: 0 for no effect and ±100 for the full control effect.

SMILES | Tau fluor counter | Sfp inh | Tau fibril FP | Tau ThT inhib | JMJD2E inh | Coupling enz
Cn1cnnc1SCC(=O)c1cc2ccccc2oc1=O | ? | -75% | ? | 28µM* | ? | -3
O=C(Cc1ccccc1)Nn1c(O)c(/C=C2\C=Nc3ccccc32)sc1=S | 7.9µM*[quencher] | 17% | ? | 2.5µM* | -6% | 0
Cc1cccc(NC(=O)c2sc3nc4c(c(-c5cccs5)c3c2N)CN(C)CC4)c1 | 28µM*[quencher] | ? | ? | 16µM* | -8% | -1
COc1ccccc1Nc1nc(-c2ccccc2)c(CC(=O)O)s1 | -17% | · | 9% | -19% | · | ·
Cc1cc(S(=O)(=O)Nc2cc3c(cc2NCc2ccccc2)n(C)c(=O)n3C)ccc1F | ? | · | -7% | ? | · | ·
CCOC(=O)c1cccc(NC(=O)CCc2c(C)nn(-c3ccc(N4CCCCC4)nn3)c2C)c1 | -15% | · | 0% | ? | · | ·
COC(=O)c1ccc(C2NC(C(=O)O)CS2)cc1 (centres undefined) | -5% | 56µM* | -1% | -17% | ? | 2
Cc1cccc(N2CCN(C(=O)CSCc3ccc(F)cc3)CC2)c1C | -2% | · | 2% | ? | · | ·
C[N+]12CCCCC1C(COC(=O)c1ccc3c(c1)OCO3)CCC2 (centres undefined) | -8% | 7% | -7% | -6% | 22µM* | 4
O=S(=O)(Nc1cc(O)cc2cccnc12)c1ccc(Cl)s1 | · | -25% | · | · | · | -64*
COc1ncc2nc(-c3ccc(Cl)cc3)c(=O)n(Cc3cccs3)c2n1 | · | -1% | · | · | · | 2
O=[N+]([O-])c1ccc(C(=S)N2CCN(c3ccc(F)cc3)CC2)cc1 | -28% | 16µM* | -1% | ? | -13% | -4
CN(C)c1ccc(/C=N\NC(=O)c2csnn2)cc1 | -19% | 40µM* | ? | ? | -21% | 2
Cc1ccc(NC(=O)/C(C#N)=C\c2ccc(-c3ccc(Cl)cc3)o2)c(C)c1 | -2% | · | -2% | ? | · | ·
Cc1ccc(NC2=CC(=O)c3sc(C)nc3C2=O)cc1 | · | -11% | · | · | · | -16
COc1cccc([C@@H]2Nc3ccc(C(=O)O)cc3[C@@H]3C=CC[C@@H]32)c1OC | 1% | · | 0% | 0% | · | ·
O=C(c1ccc2c3c(cccc13)CC2)C1CCCN(C(=O)c2ccc(=O)[nH]c2)C1 (centres undefined) | -19% | 50µM* | -9% | ? | ? | -5
CSC1=NSC2=NC(=O)/C(=C\c3ccc(OC(=O)c4ccco4)cc3)C(=N)N12 | · | -8% | · | · | · | 4
O=C(O)c1ccc2c(c1)C(=O)N([C@H](Cc1ccc(C(F)(F)F)cc1)C(=O)O)C2=O | · | 19% | · | · | · | 9
CN1/C(=C/C=N/NC(=O)c2ccc([N+](=O)[O-])cc2)C(C)(C)c2ccccc21 | ? | 15% | -6% | 6.3µM* | ? | -1
CC(=O)CCc1oc2ccc(C)cc2c1-c1ccc(C)o1 | -4% | 22µM* | 6% | -13% | -8% | -1
Cc1[nH]n(C(N)=S)c(=O)c1N=Nc1ccc(S(=O)(=O)N2CCCCCC2)cc1 | -26% | 6% | 7% | 25µM* | -21% | 1
COc1ccc(C(=O)n2nc(-c3ccco3)nc2NCc2cccs2)cc1 | ? | · | -13% | ? | · | ·
CC(=O)OC1OCCOC1NC(=S)NCc1ccco1 (centres undefined) | -7% | 22µM* | -7% | ? | -4% | -3
COc1ccc(NC(=O)c2cc(OCCCN(C)C)nn2Cc2ccccc2)cc1 | · | -16% | · | · | · | 0
SMILES | Tau fluor counter | Sfp inh | Tau fibril FP | Tau ThT inhib | JMJD2E inh | Coupling enz
O=C(Oc1ccc(C(=S)N2CCOCC2)cc1)c1ccc(Br)cc1 | -5% | 1% | -6% | -6% | 0% | -1
CCOc1ccc(NC(=O)C2CCN(c3nnc(-n4c(C)ccc4C)s3)CC2)cc1 | 0% | · | -7% | 10% | · | ·
CS(=O)(=O)c1ccc(C(=O)OCC(=O)NC(=O)C2CCCCC2)cc1[N+](=O)[O-] | ? | 25µM* | 4% | ? | 1% | -3
Cc1ccc(NC(=O)C2CCN(c3cc(C)nc4c(-c5ccc(Cl)cc5)c(C)nn34)CC2)c(C)c1 | -12% | · | -1% | -7% | · | ·
O=C(O)c1c(Cl)c(Cl)c(Cl)c(Cl)c1-c1c2cc(I)c(=O)c(I)c-2oc2c(I)c(O)c(I)cc12 | 1.6µM*[fluorescent] | 14µM* | -130% | 3.2µM* | · | 3
NC(=O)NC(=O)CC1S/C(=N/N=C2\CSC(=O)N2)NC1=O (centres undefined) | 1% | 11µM* | -18% | ? | 54% | -5
COc1cc2c(cc1NC(=O)CSc1nnc(Cc3cccs3)n1C)oc1ccccc12 | ? | -16% | -2% | ? | -3% | 0
COc1cc(C(=S)N2CCOCC2)cc(OC)c1OS(=O)(=O)c1ccc(C)cc1 | · | 56µM* | · | · | · | -3
O=C(Nc1ccc(N2CCCC2)cc1)C(c1ccccc1)c1ccccc1 | ? | 50µM* | 8% | ? | -10% | -4
Cn1c(=O)c(-c2cc(F)cc(F)c2)nc2cnc(N3CCNCC3)nc21 | · | -1% | · | · | · | 2
Cc1ccccc1CSc1ncc(CO)n1Cc1ccc(F)cc1 | -14% | · | -1% | -6% | · | ·
COc1ccc2nc3oc(C(=O)N4CCN(c5cc(C)ccc5C)CC4)cc3cc2c1 | ? | · | -9% | ? | · | ·
COc1ccc(Nc2nc(-c3c(C)nc4ncccn34)cs2)cc1 | ? | 18µM* | -2% | 8.9µM* | -9% | -12
Cc1ccc(NC(=O)Nc2nnc(N(C)C3CCCCC3)s2)c(Cl)c1 | -7% | · | -2% | -1% | · | ·
CN(/N=C/c1ccc([N+](=O)[O-])o1)c1ccccc1 | ? | 3% | -11% | 7.1µM* | 6% | -1
COC(=O)C1=C(C)NC(=O)/C1=C\c1cc(C)n(-c2ccccc2)c1C | ? | ? | 4% | 13µM* | -11% | -23
Cc1ccc(CNC(=O)COCc2cc(-c3ccc4c(c3)OCO4)on2)cc1 | -7% | · | 0% | -14% | · | ·
Cc1ccc(-n2c(O)c(C=Nc3ccc4c(c3)OCO4)c3ccccc3c2=O)cc1C | -24% | 35µM* | 8% | -14% | -6% | 1
CN[C@@H]1[C@H](O[C@@H]2O[C@H](C)[C@@](O)(CO)[C@H]2O[C@H]2[C@H](O)[C@H](O)[C@H](N=C(N)N)[C@@H](O)[C@@H]2N=C(N)N)O[C@@H](CO)[C@H](O)[C@H]1O | -10% | 0% | -12% | ? | · | 0
Cc1[nH]n(C(N)=S)c(=O)c1N=Nc1ccc2ccccc2c1 | ? | 11% | 3% | 2.8µM* | 4% | 1
CN(Cc1ccco1)c1nc(-c2ccccc2C(F)(F)F)nc2ccccc12 | · | -30% | · | · | · | -1
C[C@](N)(C(=O)O)c1ccc(-c2nn[nH]n2)cc1 | 2% | 28µM* | 2% | -4% | -26% | -5
COc1cc(CNc2ccc(N3CCN(C(C)=O)CC3)cc2)ccc1OCc1ccccc1 | ? | -27% | -15% | 4µM* | 16µM* | -4
COC(=O)c1ccc(C)c(NC(=O)CCc2ccc(OC)cc2)c1 | -1% | 89µM* | 8% | 6% | 0% | 3
Cc1cc2c(cc1Cl)C(c1ccc3c(c1)OCO3)CC(=O)O2 (centres undefined) | -14%[81.3 µM] | 5% | -4%[81.3 µM] | -9%[81.4 µM] | · | 2
S=C(Nc1ccccc1)N1CCC(C2CCN(C(=S)Nc3ccccc3)CC2)CC1 | -3% | 16% | 0% | -9% | 9% | 3
